Screening results (PubChem BioAssay)
Most compounds without a hit are left out; they make up all but 3.3% or so of the library.
AmpC detergent: qHTS Inhibitors of AmpC Beta-Lactamase (assay with detergent); P00811; AmpC hydrolysis of nitrocefin, absorbance 480 nm, 0.01% Triton; AID 485294, 2010; Potency, µM (series often up to 114 µM), hits mostly inhibitors; 370,000 compounds, 0.041% hits; further: nearly all actives have a fitted effect of over 25% in size
Target sequence (P00811 whole entry, looked up): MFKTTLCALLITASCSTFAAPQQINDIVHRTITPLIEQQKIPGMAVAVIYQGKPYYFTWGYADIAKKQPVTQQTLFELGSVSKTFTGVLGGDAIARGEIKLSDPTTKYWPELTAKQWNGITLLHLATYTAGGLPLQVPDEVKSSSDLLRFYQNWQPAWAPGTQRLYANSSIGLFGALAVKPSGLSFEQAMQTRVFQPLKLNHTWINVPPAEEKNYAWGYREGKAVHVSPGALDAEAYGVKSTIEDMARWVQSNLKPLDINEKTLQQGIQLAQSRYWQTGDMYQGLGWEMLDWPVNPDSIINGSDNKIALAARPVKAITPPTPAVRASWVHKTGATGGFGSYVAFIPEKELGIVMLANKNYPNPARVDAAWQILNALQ
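20 mM phosphate pH 7.0 + 0.01% (detergent screen) or 0.0001% Triton X-100; 5.3 nM AmpC reagent; cpd preinc 15 min RT; nitrocefin (800 uM stock) to start; A480 q20 s × 4 min; Activity was normalised to no-enzyme and no-compound control wells.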
AmpC inh no detg: qHTS Inhibitors of AmpC Beta-Lactamase (assay without detergent). P00811. AmpC nitrocefin hydrolysis, absorbance 480 nm, 0.0001% Triton. AID 485341, 2010. 330,000 compounds, 0.52% hits. Potency, µM (top dose mostly 57.1 µM), most hits filed as inhibitors; further: nearly all actives have a fitted effect of over 20% in size
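20 mM phosphate pH 7.0 + 0.01% (detergent screen) or 0.0001% Triton X-100; 5.3 nM AmpC reagent; cpd preinc 15 min RT; nitrocefin (800 uM stock) to start; A480 q20 s × 4 min; Activity was normalised to no-enzyme and no-compound control wells.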
Sm TGR block: qHTS Assay for the Inhibitors of Schistosoma Mansoni Peroxiredoxins. AID 485364, 2010. purified TGR, DTNB reduction, TNB absorbance 405 nm. Schistosoma mansoni thioredoxin glutathione reductase (TGR), Q962Y6. Potency, µM (series often up to 114 µM), hits mostly inhibitors. 360,000 compounds, 3% hits; further: nearly all actives have a fitted effect of over 60% in size
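TGR 20 nM + NADPH 100 uM (dispensed conc.), cpd preinc 15 min RT; start with NADPH (500 uM addition) then DTNB (15 mM addition). Kinetic TNB absorbance, 405 nm filter. Four-parameter Hill fit across titration.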
A number is an active result; [ ] = dose if it differs, or a comment. The call rests on the fitted dose curve; in most records, active means well fitted curve in the direction sought with a large enough effect; inconclusive means small, poorly fitted or top-dose-only effect, or another doubt; inactive means no such curve, though single readings can be large; an effect the other way counts as inactive or inconclusive.

CCOc1ccccc1C(=O)Nc1cc2c(cc1N1CCOCC1)n(C)c(=O)n2C was read as AmpC detergent inactive and Sm TGR block inactive.
For Cc1ccc(CNC(=O)CN2N=C(c3ccccc3)CCC2=O)cc1 the results were AmpC detergent inactive and Sm TGR block inactive.
c1ccc(Nc2ncnc3sc4c(c23)CCC4)cc1 was read as AmpC detergent inactive, AmpC inh no detg inactive and Sm TGR block inactive.
Cc1ccc(/C=C2\C(=O)NC(=O)N(CCc3ccc(F)cc3)C2=O)o1 was read as AmpC detergent inactive, AmpC inh no detg inactive and Sm TGR block 11µM.
Screening CCC(=O)N1CCc2cc(Br)cc(S(=O)(=O)CCC(=O)Nc3cccc(C)c3C)c21 returned AmpC detergent inactive and Sm TGR block inactive.
For COc1cccc(N2CCc3c(C)nc4ccc(Cl)cc4c32)c1 the results were AmpC detergent inactive, AmpC inh no detg inactive and Sm TGR block inactive.
For O=C(CSc1nc2c(c(=O)[nH]1)CN(Cc1ccc3c(c1)OCO3)CC2)Nc1ccc(F)c(F)c1 the results were AmpC detergent inactive and Sm TGR block inactive.
CCOc1ccc(-n2c(CCC(=O)O)ccc2-c2ccc(Br)cc2)cc1 was read as AmpC detergent inactive and Sm TGR block inconclusive.
`Cc1ccc(S(=O)(=O)N2CCN(Cc3ccc4c(c3)OCO4)CC2)cc1` gave AmpC detergent inactive and Sm TGR block inactive.
CCCC[n+]1ccn(C2=C([O-])c3ccccc3C(=O)/C2=N\S(=O)(=O)c2ccccc2)c1 was read as AmpC detergent inactive, AmpC inh no detg inactive and Sm TGR block inactive.
Screening COc1ccccc1N1CCN(CC(=O)c2c(C)[nH]c3ccccc23)CC1 returned AmpC detergent inactive, AmpC inh no detg inactive and Sm TGR block 32µM.
For CC(C)Cn1c(=O)c2sccc2n2c(CCCC(=O)NCCc3ccc(Cl)cc3)nnc12 the results were AmpC detergent inactive and Sm TGR block inactive.
COc1ccc(N=C2S/C(=C\c3cc(C)n(C)c3C)C(=O)N2C)cc1 was read as AmpC detergent inactive, AmpC inh no detg inactive and Sm TGR block 50µM.
Screening Cc1ccc2onc(CC(=O)Nc3ccc(C(C)C)cc3)c2c1 returned AmpC detergent inactive and Sm TGR block inactive.
Screening Cc1cc(-c2nn(-c3ccccc3F)cc2CN2CCCC(C(N)=O)C2)c(C)s1 (stereo not drawn) returned AmpC detergent inactive, AmpC inh no detg inactive and Sm TGR block inactive.
`CCC(C#CCN1CCCCC1)(CC)OCCC#N` gave AmpC detergent inactive, AmpC inh no detg inactive and Sm TGR block inactive.
Screening COc1ccc(Cl)cc1NC(=O)[C@H]1O[C@@H]2OC(C)(C)O[C@@H]2[C@H]2OC(C)(C)O[C@H]21 returned AmpC detergent inactive and Sm TGR block inactive.
`O=C(N/N=C/c1ccc([N+](=O)[O-])s1)C(O)c1ccccc1` (stereo not drawn) gave AmpC detergent inactive, AmpC inh no detg inactive and Sm TGR block 32µM.
For Cc1ccc(Cl)cc1NC(=O)CSc1sc2c(O)cc(=O)[nH]c2c1C#N the results were AmpC detergent inactive, AmpC inh no detg inactive and Sm TGR block inactive.
COc1cccc(-c2n[nH]c3c2C(c2ccccn2)N(C)C3=O)c1 (stereo not drawn) was read as AmpC detergent inactive and Sm TGR block inactive.
Screening O=C(Oc1ccc2c(=O)c(Cl)coc2c1)c1cccnc1 returned AmpC detergent inconclusive, AmpC inh no detg inactive and Sm TGR block 32µM.
`COc1cccc(CNCCc2ccc3c(c2)OCO3)c1OC` gave AmpC detergent inconclusive, AmpC inh no detg inactive and Sm TGR block 39.8µM.
Screening CC(=O)NC(CCS(C)(=O)=O)C(=O)Nc1ccccc1 (stereo not drawn) returned AmpC detergent inconclusive, AmpC inh no detg 5µM and Sm TGR block inactive.
For Cc1cc(=O)n(CC(=O)N2CCCc3ccccc32)c2c1c(C)nn2-c1cccc(F)c1 the results were AmpC detergent inactive and Sm TGR block inactive.
Screening Cc1oc(-c2ccccc2F)nc1CS(=O)CC(=O)NCc1ccccn1 (stereo not drawn) returned AmpC detergent inactive, AmpC inh no detg inactive and Sm TGR block inactive.
Screening O=C(C1=C[C@H](c2csc3ccccc23)C[C@H](OCc2ccc(CO)cc2)O1)N1CCN(Cc2ccc3c(c2)OCO3)CC1 returned AmpC detergent inactive, AmpC inh no detg inactive and Sm TGR block inactive.
For CCOC(=O)c1cc(-c2ccc(F)cc2)n(CCC(=O)Nc2cc(OC)cc(OC)c2)c1C the results were AmpC detergent inactive and Sm TGR block inactive.
`Cc1ccccc1-c1nnc(SCC(=O)N2CCCc3ccccc32)o1` gave AmpC detergent inactive and Sm TGR block inactive.
`O=C(O)c1cc(-c2ccco2)nn1-c1ccc(Cl)cc1` gave AmpC detergent inactive, AmpC inh no detg inactive and Sm TGR block 5µM.
`O=C(Nc1nc(-c2ccc(Cl)s2)cs1)c1ccco1` gave AmpC detergent inactive, AmpC inh no detg inactive[11.4 µM] and Sm TGR block 40µM.
CC1(C)CC(=O)c2sc(NS(C)(=O)=O)nc2C1 was read as AmpC detergent inactive and Sm TGR block inactive.
For COc1ccc(-c2noc(CSc3nnc(C)n3-c3ccc(C)cc3)n2)cc1 the results were AmpC detergent inactive and Sm TGR block inactive.
For O=C(NCc1ccc(F)cc1)c1ccc2c(c1)nc1n2CCCCC1 the results were AmpC detergent inactive and Sm TGR block inactive.
CC(=O)c1cccc(NC(=O)CSc2nnc(C(C)N(C)C)n2Cc2ccccc2)c1 (stereo not drawn) was read as AmpC detergent inactive, AmpC inh no detg inactive and Sm TGR block 25µM.
CCN1C(=O)CC(Sc2ccccc2C(=O)O)C1=O (stereo not drawn) was read as AmpC detergent inactive, AmpC inh no detg inactive and Sm TGR block inconclusive.
For CC1CCCCC1NC(=S)NC(=O)c1cccs1 (stereo not drawn) the results were AmpC detergent inactive, AmpC inh no detg inactive and Sm TGR block 22µM.
CCOC(=O)c1c(C)[nH]c(C)c1S(=O)(=O)N(C)CC(=O)Nc1ccc(C)c(N(C)C)c1 was read as AmpC detergent inactive and Sm TGR block inactive.
Screening Cc1ccc(-n2ncc(C(=O)NCCc3ccsc3)c2C2CCN(C(=O)OC(C)(C)C)CC2)c(C)c1 returned AmpC detergent inactive and Sm TGR block inactive.
`Cc1ccc(C(=O)Nc2ncc(Cc3ccc(F)cc3)s2)o1` gave AmpC detergent inconclusive, AmpC inh no detg 32µM and Sm TGR block inactive.
